Results with a measured potency or affinity are listed apart. Active and inactive are the calls of the source.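 The calls were made as follows: active = compounds lowering caspase signal with half-maximal concentration at most ten times their top tested dose; inconclusive = flat curve with 30 to 70% inhibition, or poor fit; inactive = the rest.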
Experiment: caspase-3/7 inhibition in cytokine-treated INS-1E, dose response, beta-cell apoptosis inhibitor project, cell-based, caspase luminescence, dry powder (AID 488848)
Settings: INS-1E cytokine-induced caspase-3/7 luminescence, 48 h; series mostly up to 19.5 µM

Row | Structure (SMILES) | outcome
1 | COc1ccc(S(=O)(=O)N(C)C[C@@H]2Oc3c(NC(=O)Nc4cccc5c4CC(C)(C)O5)cccc3C(=O)N([C@@H](C)CO)C[C@H]2C)cc1 | inactive
2 | COc1ccc(S(=O)(=O)N(C)C[C@@H]2Oc3c(NC(=O)Nc4cccc5ccccc45)cccc3C(=O)N([C@@H](C)CO)C[C@H]2C)c(OC)c1 | inactive
3 | COc1ccc(S(=O)(=O)N(C)C[C@@H]2Oc3c(NC(=O)Nc4ccccc4-c4ccccc4)cccc3C(=O)N([C@@H](C)CO)C[C@H]2C)cc1 | inactive
4 | COc1ccccc1S(=O)(=O)N(C)C[C@@H]1Oc2c(NC(=O)Nc3cccc4ccccc34)cccc2C(=O)N([C@@H](C)CO)C[C@H]1C | inactive
5 | COc1ccc(S(=O)(=O)N(C)C[C@@H]2Oc3c(NC(=O)NC4CCCc5ccccc54)cccc3C(=O)N([C@@H](C)CO)C[C@H]2C)cc1 (some centres undefined) | inactive
6 | C[C@@H]1CN([C@@H](C)CO)C(=O)c2cccc(NC(=O)Nc3ccc(F)cc3)c2O[C@H]1CN(C)S(=O)(=O)c1ccc(Cl)cc1 | inactive
7 | COc1ccc(S(=O)(=O)N(C)C[C@@H]2Oc3c(NC(=O)Nc4cccc5ccccc45)cccc3C(=O)N([C@@H](C)CO)C[C@H]2C)cc1F | inactive
8 | COc1ccc(S(=O)(=O)N(C)C[C@@H]2Oc3c(NC(=O)Nc4ccc5occc5c4)cccc3C(=O)N([C@@H](C)CO)C[C@H]2C)cc1 | inactive
9 | C[C@@H]1CN([C@@H](C)CO)C(=O)c2cccc(NC(=O)Nc3cccc4ccccc34)c2O[C@H]1CN(C)S(=O)(=O)c1ccc(Cl)cc1 | inactive

— PubChem BioAssay AID488848 (Broad Institute, 2010)
